A selection: hits, their analogues and other compounds. The true share with any hit is near 3.6%.
KKLEB cytotox: reduces viability of KKLEB cystic fibrosis airway cells; KKLEB CF airway cells viability, ATPlite luminescence, overnight; hits give low values; cells stimulated with P. aeruginosa culture filtrate; actives 0.36% (n = 360,000); AID 602141; activity change (cytotoxicity), % at 5 µM;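 active = corrected activity change at or below -50% at 5 µM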
LGR2 inh: Drosophila LGR2 receptor signaling inhibition; actives 0.35% (n = 380,000); HEK293 LGR2, CRE-luciferase, bursicon-stimulated, 4 h; inhibition, % at 9.99 µM;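 active = drop in luminescence signal, shown as inhibition above about 50% in the replicate tests, limit read from the data, passing the limit was not always enough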;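 also: agonist challenge used bursicon conditioned medium at about half maximal strength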
HSP90 inh: HSP90 refolding inhibition in rabbit reticulocyte lysate. luciferase refolding luminescence, 3 h. inhibition, % at 5.6 µM. actives 0.91% (n = 290,000). AID 1789;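 active = inhibition above the screen-wide mean plus 3 SD, computed separately per campaign, cut at about 16% in these data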;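 also: inhibitors lower the luminescence because luciferase stays unfolded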
Mdm2 MdmX PPI: inhibitors of human Mdm2/MdmX interaction | actives 3% (n = 330,000) | inhibition, % at 8 µM | SaOS-2 split-luciferase Mdm2/MdmX complementation, luminescence | AID 485346 | O15151+Q00987;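 active = inhibition of at least 50% at 8 µM in the primary screen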
Target sequence (O15151 whole entry, looked up): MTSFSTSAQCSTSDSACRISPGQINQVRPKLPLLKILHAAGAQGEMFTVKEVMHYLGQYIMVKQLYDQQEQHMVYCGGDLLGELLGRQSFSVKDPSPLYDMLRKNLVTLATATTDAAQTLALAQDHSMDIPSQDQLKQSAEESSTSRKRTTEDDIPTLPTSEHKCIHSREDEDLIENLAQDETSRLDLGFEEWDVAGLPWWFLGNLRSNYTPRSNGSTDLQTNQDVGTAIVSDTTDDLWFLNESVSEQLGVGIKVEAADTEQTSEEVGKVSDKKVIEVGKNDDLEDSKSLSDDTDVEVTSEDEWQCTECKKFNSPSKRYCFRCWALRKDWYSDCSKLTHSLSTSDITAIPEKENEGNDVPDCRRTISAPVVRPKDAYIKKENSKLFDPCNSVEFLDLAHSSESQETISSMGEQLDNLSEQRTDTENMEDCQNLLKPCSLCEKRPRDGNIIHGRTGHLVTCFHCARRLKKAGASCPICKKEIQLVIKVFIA
Target sequence (Q00987 whole entry, looked up): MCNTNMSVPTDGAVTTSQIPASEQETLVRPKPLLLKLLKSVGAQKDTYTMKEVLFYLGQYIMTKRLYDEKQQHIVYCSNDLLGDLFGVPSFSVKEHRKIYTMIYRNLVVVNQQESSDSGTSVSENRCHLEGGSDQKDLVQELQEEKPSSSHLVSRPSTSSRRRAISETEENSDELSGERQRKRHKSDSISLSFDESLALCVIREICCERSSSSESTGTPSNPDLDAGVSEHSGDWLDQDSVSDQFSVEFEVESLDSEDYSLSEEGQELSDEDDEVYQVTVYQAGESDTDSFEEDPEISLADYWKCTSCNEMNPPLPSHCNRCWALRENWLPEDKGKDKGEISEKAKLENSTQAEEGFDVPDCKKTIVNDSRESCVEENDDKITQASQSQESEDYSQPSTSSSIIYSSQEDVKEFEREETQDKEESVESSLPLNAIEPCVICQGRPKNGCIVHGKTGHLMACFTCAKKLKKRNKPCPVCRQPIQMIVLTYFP
CF NFkB block: cystic fibrosis NF-kB activation inhibition; KKLEB NF-kB-GFP reporter, PAF-induced, GFP fluorescence overnight; inhibition, % at 5 µM; actives 0.86% (n = 360,000);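 active = at least 50% inhibition at 5 µM, scaled per plate between neutral and stimulator controls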;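 also: PAF is a Pseudomonas aeruginosa culture filtrate used as stimulus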
Peg3 prom inh: reduces Peg3 promoter-driven luciferase expression in HeLa; HeLa PEG-Prom luciferase reporter, luminescence, overnight; inhibition, % at 20 µM; actives 1.7% (n = 360,000); AID 588405;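 active = inhibition of at least 50% at 20 µM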
Mdm2 MdmX conf: confirmation of human Mdm2/MdmX interaction inhibitors; shares compounds with Mdm2 MdmX PPI; Mdm2-MdmX binding, luminescent assay; inhibition, % at 8 µM; actives 55% (n = 10,000); AID 489028; in the data active = inhibition above about 40%
FLuc counter: inhibits full-length luciferase, flagging false Mdm2/MdmX hits; inhibition, % at 8 µM; AID 504607; actives 77% (n = 6,200); shares compounds with Mdm2 MdmX PPI; SaOS-2 full-length luciferase counterscreen, luminescence;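 active = mean inhibition at 8 µM reaching about 37%, which flags the compound as non-specific, limit read from the data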;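 also: p53-null SaOS-2 cells with luciferase driven by a doxycycline-inducible promoter; compound on cells about two nights before reading with doxycycline added after day one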
A number is an active result.

CN1C(=O)/C(=C/c2cn(CC(=O)N3CCCCC3)c3ccccc23)c2ccccc21 was read as HSP90 inh inactive, Mdm2 MdmX PPI 52.4 and Mdm2 MdmX conf inactive.
`O=C(N[C@@H]1CC[C@@H](CCNC(=O)C2CCOCC2)O[C@H]1CO)c1ccncc1` gave LGR2 inh inactive.
Screening O=C(/C=C/c1cccc([N+](=O)[O-])c1)Nc1ccc(NC(=O)c2cccs2)cc1 returned KKLEB cytotox inactive, LGR2 inh inactive, HSP90 inh inactive, Mdm2 MdmX PPI 85, CF NFkB block inactive, Peg3 prom inh inactive and Mdm2 MdmX conf inactive.
`Cc1cc(=O)oc2cc(OCc3cc4c(cc3Cl)OCO4)ccc12` gave KKLEB cytotox inactive, HSP90 inh inactive, Mdm2 MdmX PPI 89.1, CF NFkB block inactive, Peg3 prom inh inactive and Mdm2 MdmX conf inactive.
Screening O=C(NCc1ccc(Cl)cc1)c1ccc(CSc2nc3ccncc3[nH]2)cc1 returned KKLEB cytotox inactive, LGR2 inh inactive, HSP90 inh inactive, Mdm2 MdmX PPI inactive, CF NFkB block inactive and Peg3 prom inh inactive.
CNC(=O)c1[nH]cnc1C(=O)Nc1ccc(Cl)cc1 was read as KKLEB cytotox inactive, LGR2 inh inactive, HSP90 inh inactive, Mdm2 MdmX PPI inactive, CF NFkB block inactive and Peg3 prom inh inactive.
Cc1ccc(S(=O)(=O)NCC[C@@H]2CC[C@@H](NC(=O)c3ccccn3)[C@H](CO)O2)cc1 was read as LGR2 inh inactive.
`CCc1ccc2oc(C(=O)N3CCN(c4ccc(OC)cc4)CC3)cc(=O)c2c1` gave KKLEB cytotox inactive, LGR2 inh inactive, HSP90 inh inactive, Mdm2 MdmX PPI inactive, CF NFkB block inactive and Peg3 prom inh inactive.
Screening CCCN1CCN(CCCNC(=O)c2ccc3c(c2)NC(=O)c2ccccc2S3)CC1 returned KKLEB cytotox inactive, LGR2 inh inactive, HSP90 inh inactive, Mdm2 MdmX PPI inactive, CF NFkB block inactive and Peg3 prom inh inactive.
CC=Cc1ccc2n(c1=O)C[C@H]1[C@H](CO)[C@@H](C(=O)N[C@H](C)c3ccccc3)N(C(=O)c3ccccn3)[C@@H]21 (mixture of isomers) was read as LGR2 inh inactive.
`O=c1cc(-c2c(F)c(F)c(F)c(F)c2F)oc2c(F)c(F)c(F)c(F)c12` gave HSP90 inh inactive, Mdm2 MdmX PPI 100.4, Mdm2 MdmX conf 98.7 and FLuc counter inactive.
Screening CCCCCCCn1c(NC(=O)CC)nc2ccccc21 returned KKLEB cytotox inactive, LGR2 inh inactive, HSP90 inh inactive, Mdm2 MdmX PPI 77.3, CF NFkB block inactive, Peg3 prom inh inactive, Mdm2 MdmX conf 41.5 and FLuc counter 51.5.
`COc1ccc2c(c1)C(C)=CC(C)(C)N2S(=O)(=O)c1ccc(C)cc1` gave KKLEB cytotox inactive, LGR2 inh inactive, HSP90 inh inactive, Mdm2 MdmX PPI 63.0, CF NFkB block inactive, Peg3 prom inh inactive, Mdm2 MdmX conf 67.0 and FLuc counter 95.7.
Screening CCOc1ccc(C2NCCc3cc(OC)c(OC)cc32)cc1OC (stereo unspecified) returned KKLEB cytotox inactive, LGR2 inh inactive, HSP90 inh inactive, Mdm2 MdmX PPI inactive, CF NFkB block inactive and Peg3 prom inh inactive.
Screening COc1cc(NC(=O)c2cc(-c3ccccc3)nc3c2cnn3C(C)C)cc(OC)c1OC returned KKLEB cytotox inactive, Mdm2 MdmX PPI 62.9, CF NFkB block inactive, Peg3 prom inh inactive and Mdm2 MdmX conf inactive.
For C[C@H]1CN([C@@H](C)CO)C(=O)c2cccc(NC(=O)NC3CCCCC3)c2O[C@H]1CN(C)S(C)(=O)=O the results were LGR2 inh inactive.
Screening CC(=O)NCCNC(=O)c1ccc(Sc2ccccc2)c([N+](=O)[O-])c1 returned KKLEB cytotox inactive, LGR2 inh inactive, HSP90 inh inactive, Mdm2 MdmX PPI inactive, CF NFkB block inactive and Peg3 prom inh inactive.
